Data on 14 compounds can be found in PubChem BioAssay.

Molecules are shown by their SMILES. Activity calls are given as the source filed them. Rule as the data show it, unless noted: active = inhibition above about 30%; inactive = the rest.

Assay [1] in a line: reducers of endogenous Her2 protein level, primary screen, SKBR3 breast tumor cells, AlphaScreen, ATP viability (AID 461;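 active = Her2 level under about 52% in both replicate screens, with viability over 70% of control, limit read from the data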;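 as to Her2 level: lower value means less Her2 protein in the cells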;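 as to viability: percent of carrier control wells set as 100% viability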). The conditions noted are these: 18-24 h, measured here: SKBR3 viability, ATP luminescence, at 10 µM.
Assay [2] deals with Receptor tyrosine-protein kinase erbB-2 (Homo sapiens) (UniProt P04626). The description is as above. The conditions noted are these: 18-24 h, at 10 µM, stronger effect = lower value.
Receptor tyrosine-protein kinase erbB-2 (Homo sapiens), sequence (P04626 whole entry, looked up): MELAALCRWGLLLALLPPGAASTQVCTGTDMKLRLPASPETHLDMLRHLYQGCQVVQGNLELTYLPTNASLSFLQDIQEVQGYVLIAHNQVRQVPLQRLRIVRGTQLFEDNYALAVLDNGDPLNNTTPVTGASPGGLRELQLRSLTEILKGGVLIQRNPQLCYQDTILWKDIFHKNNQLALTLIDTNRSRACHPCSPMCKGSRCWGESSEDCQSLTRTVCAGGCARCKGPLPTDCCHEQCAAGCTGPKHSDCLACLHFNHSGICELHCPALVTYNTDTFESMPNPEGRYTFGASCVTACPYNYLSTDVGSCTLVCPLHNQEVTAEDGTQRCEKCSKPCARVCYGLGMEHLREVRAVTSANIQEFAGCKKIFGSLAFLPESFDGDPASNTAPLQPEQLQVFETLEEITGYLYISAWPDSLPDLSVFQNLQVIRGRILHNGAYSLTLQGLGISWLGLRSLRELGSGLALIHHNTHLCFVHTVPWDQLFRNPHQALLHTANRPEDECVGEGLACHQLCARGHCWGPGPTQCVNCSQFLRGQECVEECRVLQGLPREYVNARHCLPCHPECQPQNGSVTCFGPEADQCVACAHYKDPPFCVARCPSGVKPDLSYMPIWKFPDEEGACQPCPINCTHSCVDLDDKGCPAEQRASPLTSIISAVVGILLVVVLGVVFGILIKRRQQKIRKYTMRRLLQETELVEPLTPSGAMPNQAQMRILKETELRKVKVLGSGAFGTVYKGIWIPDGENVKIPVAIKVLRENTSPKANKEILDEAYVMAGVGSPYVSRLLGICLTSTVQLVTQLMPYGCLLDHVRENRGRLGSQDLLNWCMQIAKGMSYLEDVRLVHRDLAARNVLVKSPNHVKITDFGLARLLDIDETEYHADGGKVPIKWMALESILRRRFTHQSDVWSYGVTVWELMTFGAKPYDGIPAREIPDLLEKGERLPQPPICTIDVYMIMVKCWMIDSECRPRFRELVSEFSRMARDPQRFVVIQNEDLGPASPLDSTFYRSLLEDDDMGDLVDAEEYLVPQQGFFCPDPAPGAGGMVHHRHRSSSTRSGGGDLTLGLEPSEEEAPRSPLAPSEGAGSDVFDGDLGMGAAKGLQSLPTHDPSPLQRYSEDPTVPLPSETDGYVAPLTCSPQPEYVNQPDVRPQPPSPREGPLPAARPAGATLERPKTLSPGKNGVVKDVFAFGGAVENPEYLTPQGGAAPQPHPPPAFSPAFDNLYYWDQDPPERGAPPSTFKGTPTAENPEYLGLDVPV
The nature of assay [3]: SK-BR-3 cell growth inhibitors, pilot screen, 24 h, human (AID 572;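 active = viability at or below 10% of carrier control in both of two separate runs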;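 also: compound exposure lasted between 18 and 24 h rather than exactly 24 h; 100% = carrier-treated control wells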). The conditions noted are these: SK-BR-3 viability, CellTiter-Glo luminescence, at 10 µM, stronger effect = lower value. (Cellular ATP, detected with luciferase, serves as a proxy for viable cell number.)
Assay [4] can be described thus: growth inhibitors of H69AR lung tumor, primary screen, human, duplicate replicates (AID 580;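 active = viability at or under a set limit in both replicates, limit being median viability minus 3 SD, cut at about 48% in these data, passing the limit was not always enough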;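 also: 100% = mean luminescence of untreated wells and 0% = no signal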). The conditions noted are these: H69AR lung tumor cells viability, ATP luminescence, 72 h; at 10 µM; stronger effect = lower value.
Assay [5] can be described thus: reversal of MRP1-mediated doxorubicin resistance, pilot screen, H69AR cells, doxorubicin co-treatment (AID 601;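 active = viability loss from added drug above about 55%, and viability with drug at most 40%, in both replicates, limit read from the data, passing the limit was not always enough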). The conditions noted are these: CellTiter-Glo, 72 h, at 10 µM; for differential viability (reversal): stronger effect = higher value.
Assay [6] is described as follows: 384-well plate pilot, post-Golgi transport modulator project, inhibition of yeast transport mutant growth (AID 636; in the data active = inhibition above about 31%). The conditions noted are these: absorbance 615 nm, about 18 h, stronger effect = higher value.
Assay [7] can be described thus: growth suppression of yeast trafficking mutant, preliminary HTS, modulators of trafficking downstream of Golgi apparatus project, 1536-format plate, OD 615 nm (AID 637). The conditions noted are these: yeast transport mutant growth, absorbance 615 nm, 18 h; stronger effect = higher value.
Setting [8] is: H69AR cells + 2 uM doxorubicin, measured here: viability with 2 uM doxorubicin, stronger effect = lower value.
[9] abbreviates: H69AR cells, compound alone cytotoxicity.

Turning to `COCc1cc(=O)[nH]c(Nc2nc3ccccc3o2)n1`, the viability (usually a read-out of living cells in per cent, often relative to untreated cells) in assay [1] is 112%; in assay [3] it was 112% (inactive); in assay [4] it was 30.3% (active); in assay [5] (setting [8]), 39.6%; in assay [5] (setting [9]) it was 30.3%. Besides, in assay [2], the Her2 level was 80% (inactive). Besides, the differential viability (reversal) in assay [5] (H69AR cells + 2 uM doxorubicin) was -9.32% (inactive). Also, the figures for the inhibition in assay [6] and in assay [7] were -4.27% (inactive) and -6.72% (inactive), respectively.

For `ON=C1/C(=N\O)CC2(C/C1=N/O)OCCO2`, the viability in assay [1] is 89%; in assay [3] it was 89% (inactive); in assay [4], 86.9% (inactive); in assay [5] (setting [8]), 87.7%; in assay [5] (setting [9]), 86.9%. The Her2 level in assay [2] is 113% (inactive). Moreover, the differential viability (reversal) in assay [5] (H69AR cells + 2 uM doxorubicin) is -0.75% (inactive). Also, the values for the inhibition in assay [6] and in assay [7] were -8.27% (inactive) and -2.1% (inactive), respectively.

With `CC(C)Cn1c(N)c(C(=O)NCc2cccs2)c2nc3ccccc3nc21`, the viability in assay [1] was 77%; in assay [3] it was 77% (inactive); in assay [4], 12% (active); in assay [5] (setting [8]), 17.1%; in assay [5] (setting [9]) it was 12%. Moreover, the Her2 level in assay [2] is 101% (inactive). Further, the differential viability (reversal) in assay [5] (H69AR cells + 2 uM doxorubicin) was -5.04% (inactive). In addition, the inhibition – broadly, the relative decrease from the control value, in per cent – in assay [6] was 24.3% (inactive); in assay [7], 12.1% (inactive).

For `Cc1ccc2c(c1)-c1c(cnn1CC(=O)Nc1ccccc1N1CCN(C)CC1)CO2`, the viability is 93.5% in assay [1]; 93.5% (inactive) in assay [3]; 85.2% (inactive) in assay [4]; 80.9% in assay [5] (setting [8]); 85.2% in assay [5] (setting [9]). For the same compound, the Her2 level in assay [2] is 84% (inactive). Further, in assay [5] (H69AR cells + 2 uM doxorubicin), the differential viability (reversal) was 4.26% (inactive). The inhibition was -1.2% (inactive) in assay [6] and -3.28% (inactive) in assay [7].

Consider `CS(=O)(=O)c1ncc(Cl)c(C(=O)Nc2ccc(N3CCOCC3)cc2)n1`, for which the viability in assay [1] is 201%; in assay [3], 201% (inactive); in assay [4] it was 0.715% (active); in assay [5] (setting [8]), 0.36%; in assay [5] (setting [9]), 0.715%. Also, the Her2 level in assay [2] was 8% (active). The differential viability (reversal) in assay [5] (H69AR cells + 2 uM doxorubicin) was 0.355% (inactive). The figures for the inhibition in assay [6] and in assay [7] were -4.21% (inactive) and 3.65% (inactive), respectively.

As to `COc1ccccc1NC(=O)Cn1nnc(-c2ccccc2NC(=O)c2ccco2)n1`, the viability in assay [1] was 91.5%; in assay [3], 91.5% (inactive); in assay [4] it was 6.73% (active); in assay [5] (setting [8]), 10.9%; in assay [5] (setting [9]), 6.73%. In addition, in assay [2], the Her2 level was 72.5% (inactive). Also, the differential viability (reversal) in assay [5] (H69AR cells + 2 uM doxorubicin) is -4.18% (inactive). In addition, the inhibition in assay [6] is -5.41% (inactive); in assay [7], 0.66% (inactive).

Regarding `CCOC(=O)c1cc(-c2ccc3c(c2)OCO3)nc2onc(C)c12`, the viability in assay [1] is 110%; in assay [3], 110% (inactive); in assay [4], 67.2% (inactive); in assay [5] (setting [8]), 70.9%; in assay [5] (setting [9]), 67.2%. Besides, in assay [2], the Her2 level was 89.5% (inactive). For the same compound, the differential viability (reversal) in assay [5] (H69AR cells + 2 uM doxorubicin) is -3.71% (inactive). The inhibition was -4.93% (inactive) in assay [6] and 2.9% (inactive) in assay [7].

As to `Cc1ccc(O)c(-c2cc3ccccc3[nH]2)c1`, the viability in assay [1] is 105%; in assay [3], 105% (inactive); in assay [4], 70.2% (inactive); in assay [5] (setting [8]) it was 59.2%; in assay [5] (setting [9]) it was 70.2%. Moreover, in assay [2], the Her2 level is 87% (inactive). In addition, in assay [5] (H69AR cells + 2 uM doxorubicin), the differential viability (reversal) is 11.1% (inactive). Besides, the inhibition in assay [6] is -8.92% (inactive); in assay [7] it was 0.33% (inactive).

As to `CCOc1cc(NC(=O)c2ccco2)c(OCC)cc1NC(=O)CCc1ccc(OC)cc1`, the viability in assay [1] was 89%; in assay [3] it was 89% (inactive); in assay [4] it was 78.7% (inactive); in assay [5] (setting [8]) it was 88.6%; in assay [5] (setting [9]), 78.7%. Besides, in assay [2], the Her2 level was 88% (inactive). Also, the differential viability (reversal) in assay [5] (H69AR cells + 2 uM doxorubicin) is -9.95% (inactive). In addition, the results for the inhibition in assay [6] and in assay [7] were 2% (inactive) and 1.31% (inactive), respectively.

As for `CCOC(=O)N1CCC(NC(=O)c2ccc3nc(N4CCOCC4)sc3c2)CC1`, the viability in assay [1] was 102%; in assay [3], 102% (inactive); in assay [4], 97.1% (inactive); in assay [5] (setting [8]), 99.7%; in assay [5] (setting [9]), 97.1%. Further, the Her2 level in assay [2] was 105% (inactive). The differential viability (reversal) in assay [5] (H69AR cells + 2 uM doxorubicin) is -2.62% (inactive). Moreover, the inhibition in assay [6] was -4.74% (inactive); in assay [7] it was -0.32% (inactive).

With `COC(=O)c1ccc2c(=O)n(Cc3ccco3)c(SCC(=O)Nc3ccc(C)c(Cl)c3)nc2c1`, the viability was 77.5% in assay [1]; 77.5% (inactive) in assay [3]; 8.06% (active) in assay [4]; 10.3% in assay [5] (setting [8]); 8.06% in assay [5] (setting [9]). In assay [2], the Her2 level was 59.5% (inactive). In addition, the differential viability (reversal) in assay [5] (H69AR cells + 2 uM doxorubicin) is -2.23% (inactive). Further, the figures for the inhibition in assay [6] and in assay [7] were -1.71% (inactive) and -2.7% (inactive), respectively.

Regarding `COc1cccc(-c2nnc3sc(C4CCCCC4)nn23)c1`, the viability in assay [1] is 83%; in assay [3] it was 83% (inactive); in assay [4] it was 63.4% (inactive); in assay [5] (setting [8]) it was 33.5%; in assay [5] (setting [9]) it was 63.4%. In addition, in assay [2], the Her2 level was 53.5% (active). In addition, the differential viability (reversal) in assay [5] (H69AR cells + 2 uM doxorubicin) was 29.9% (inactive). Moreover, the inhibition is -1.58% (inactive) in assay [6] and 11% (inactive) in assay [7].

Regarding `COc1ccc(-c2n[nH]c(C)c2-c2ccc(Cl)cc2)c(O)c1OC`, the viability in assay [1] is 83.5%; in assay [3] it was 83.5% (inactive); in assay [4], 23.2% (active); in assay [5] (setting [8]), 33.8%; in assay [5] (setting [9]) it was 23.2%. In assay [2], the Her2 level is 109% (inactive). In addition, the differential viability (reversal) in assay [5] (H69AR cells + 2 uM doxorubicin) is -10.6% (inactive). The inhibition in assay [6] is -0.92% (inactive); in assay [7] it was 4.26% (inactive).

For the compound `CN(C)CC(O)COc1ccc(-c2ccc(C#N)cc2)cc1` (stereo unspecified), the viability in assay [1] is 79.5%; in assay [3], 79.5% (inactive); in assay [4] it was 96% (inactive); in assay [5] (setting [8]), 81.8%; in assay [5] (setting [9]) it was 96%. Also, the Her2 level in assay [2] was 109% (inactive). Moreover, the differential viability (reversal) in assay [5] (H69AR cells + 2 uM doxorubicin) is 14.3% (inactive). Moreover, the inhibition in assay [6] was 0.27% (inactive); in assay [7], -6.61% (inactive).
